# Several values for one entry are separate records, joined by “and”; a condition that tells them apart may be missing. Identical values can stand only once. Counter-ions that a name gives are not always drawn. Hit rate of the full screen: of about 5,800 compounds, about 620 (11%) showed activity. This is one part of a sample in which actives are shown more often than they occur. Unmarked numbers belong to inactive results.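 How the source made its calls: active = score above a cut-off or among the top three wells of a plate; in these data no inactive exceeds 0.85.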
# System: primary human hepatic stellate cells (donor 1)
# Assay: scaled lipid accumulation score (0 = DMSO-like, 1 = nortriptyline-like); higher = stronger HSC inactivation (lipid re-accumulation), active = hit call of the paper
# Settings: 48 h
# [1] = library stock concentration: 10 mM
# [2] = library stock concentration: 1 mM
# [3] = library stock concentration: 3.33 mM
# [4] = library stock concentration: 80 uM
# [5] = library stock concentration: 400 uM
# [6] = library stock concentration: 2 mM
# [7] = library stock concentration: 6.3 mM
# [8] = library stock concentration: 6.2 mM
compound,measurement,setting,value
COC(=O)c1c(C)[nH]c(C)c1C(=O)c1ccccc1Cc1ccccc1,scaled lipid accumulation score,[1],0.13 and 0.001
CCCCCCOc1ccccc1C(N)=O [Exalamide],scaled lipid accumulation score,[1],≤ -0.027
CNCCCCOc1ccccc1Cc1ccccc1.Cl [Bifemelane hydrochloride],scaled lipid accumulation score,[1],1.41 (active)
CNCCCCOc1ccccc1Cc1ccccc1 [Bifemelane],scaled lipid accumulation score,[1],1.08 (active)
CCOC(=O)c1c(Cc2cccc(Cl)c2)[nH]c2c1cc(O)c1ccccc12,scaled lipid accumulation score,[2],≤ 0
CC/C=C\C/C=C\C/C=C\CCCCCCCC(=O)NCCO [.alpha.-Linolenoyl Ethanolamide],scaled lipid accumulation score,[2],0.006
CCOc1nc(NC(=O)Cc2cc(OC)ccc2OC)cc(N)c1C#N [JNK Inhibitor VIII],scaled lipid accumulation score,[3],≤ 0
CNc1cc(OC)c(C(=O)NC2CCN(Cc3ccccc3)C2C)cc1Cl (stereo not drawn) [Nemonapride],scaled lipid accumulation score,[1],0.728
NC(=O)Nc1sc(-c2ccccc2)cc1C(N)=O [IKK-2 Inhibitor VI],scaled lipid accumulation score,[3],≤ 0
COc1cccc(CCc2ccccc2OCC[C@@H]2C[C@@H](O)CN2C)c1.Cl,scaled lipid accumulation score,[1],1.18 (active)
OCc1c[nH]c2ccccc12 [Indole-3-carbinol],scaled lipid accumulation score,[3],≤ 0
same,scaled lipid accumulation score,[1],≤ 0
OC1(c2ccc(Cl)cc2)CCN(Cc2c[nH]c3ccccc23)CC1,scaled lipid accumulation score,[1],1.17 (active)
c1ccc2c(Cc3c[nH]c4ccccc34)c[nH]c2c1 [Diidolylmethane],scaled lipid accumulation score,[2],≤ -0.021
CC[C@@H](CC[C@@H](C)[C@H]1CC[C@H]2[C@@H]3CCC4C[C@@H](O)CC[C@]4(C)[C@H]3CC[C@]12C)C(C)C (stereo partly drawn) [Beta-sistosterol],scaled lipid accumulation score,,≤ 0
"COc1cc(OC)cc(OC)c1 [1,3,5-trimethoxybenzene]",scaled lipid accumulation score,[1],≤ 0
COc1ccc2nc3n[nH]c(C)c3c(NCCOCCO)c2c1,scaled lipid accumulation score,[4],≤ -0.001
same,scaled lipid accumulation score,[5],≤ -0.001
same,scaled lipid accumulation score,[6],≤ -0.001
same,scaled lipid accumulation score,[3],0.203
same,scaled lipid accumulation score,[1],0.021
COc1ccc(-c2ccc3ncc4c(c3c2)n(-c2ccc(N3CCNCC3)c(C(F)(F)F)c2)c(=O)n4C)cn1.O=C(O)/C=C\C(=O)O,scaled lipid accumulation score,[5],0.909 (active)
COc1cc(OC)cc(-c2ccc3ncc4ccc(=O)n(-c5ccc(N6CCNCC6)c(C(F)(F)F)c5)c4c3c2)c1,scaled lipid accumulation score,[4],0.045
same,scaled lipid accumulation score,[5],0.305
same,scaled lipid accumulation score,[6],0.652
same,scaled lipid accumulation score,[1],0.426
COc1ccc(-c2ccc3ncc4c(c3c2)n(-c2ccc(N3CCNCC3)c(C(F)(F)F)c2)c(=O)n4C)cn1,scaled lipid accumulation score,[4],0.133
same,scaled lipid accumulation score,[6],0.546
same,scaled lipid accumulation score,[3],0.237
same,scaled lipid accumulation score,[1],≤ 0 and 0.223
S=c1[nH]c(-c2ccccc2)cn1-c1ccccc1,scaled lipid accumulation score,[1],≤ -0.07
Nc1c2c(nc3c1CCC3)CCCC2,scaled lipid accumulation score,[1],≤ 0
CCCCCCCCCCCCCCCCOC[C@H](COP(=O)([O-])OCC[N+](C)(C)C)OC(=O)CCCCCCCC(=O)O [Azelaoyl PAF],scaled lipid accumulation score,[2],≤ 0
CCN(CC)C(C)CN1c2ccccc2Sc2ccccc21 (stereo not drawn) [Ethopropazine hydrochloride],scaled lipid accumulation score,,0.644
same,scaled lipid accumulation score,library stock concentration: 5.7 mM,0.667
same,scaled lipid accumulation score,[1],0.301 and 0.673
CN(C)CCCN1c2ccccc2Sc2ccc(Cl)cc21,scaled lipid accumulation score,[1],0.711
CN(C)CCCN1c2ccccc2Sc2ccc(Cl)cc21 [Chlorpromazine] [listing 1 of 2 here],scaled lipid accumulation score,[7],1.09 (active)
CC(CN1c2ccccc2Sc2ccccc21)N(C)C (stereo not drawn) [Promethazine HCl],scaled lipid accumulation score,[3],≤ 0
same,scaled lipid accumulation score,library stock concentration: 7 mM,0.609
same,scaled lipid accumulation score,[1],0.62
CC(CN1c2ccccc2Sc2ccccc21)N(C)C.Cl (stereo not drawn) [Promethazine hydrochloride],scaled lipid accumulation score,[1],0.888 (active)
CN(C)CCCN1c2ccccc2Sc2ccc(Cl)cc21 [Chlorpromazine] [listing 2 of 2 here],scaled lipid accumulation score,[1],0.466
CC(CN1c2ccccc2Sc2ccccc21)N(C)C (stereo not drawn) [Promethazine hydrochloride],scaled lipid accumulation score,,0.571
same,scaled lipid accumulation score,[8],0.655
same,scaled lipid accumulation score,[1],0.748
CC(CN1c2ccccc2Sc2ccccc21)N(C)C (stereo not drawn) [Phenergan],scaled lipid accumulation score,[1],0.649
CN(C)CCCN1c2ccccc2Sc2ccc(Cl)cc21 [Chlorpromazine hydrochloride],scaled lipid accumulation score,,0.717
same,scaled lipid accumulation score,[1],0.259
CN(C)CCCN1c2ccccc2Sc2ccccc21 [Promazine hydrochloride],scaled lipid accumulation score,,0.365
same,scaled lipid accumulation score,[8],0.834
same,scaled lipid accumulation score,[1],0.324
CN(C)CCCN1c2ccccc2Sc2ccccc21.Cl [Promazine hydrochloride],scaled lipid accumulation score,[1],0.923 (active)
CN(C)CCCN1c2ccccc2Sc2ccc(Cl)cc21 [Chlorpromazine HCl],scaled lipid accumulation score,[3],0.38
same,scaled lipid accumulation score,[7],0.53
CN(C)CCCN1c2ccccc2Sc2ccc(Cl)cc21.Cl [Chlorpromazine HCl],scaled lipid accumulation score,[1],0.833 (active)
CCCCCC(O)C=CC1C(O)CC(O)C1CC=CCCCC(=O)OC (stereo not drawn) [Prostaglandin F2.alpha. methyl ester],scaled lipid accumulation score,[2],≤ 0
"Nc1ncnc2c1nc(Br)n2[C@@H]1O[C@@H]2COP(=O)(O)O[C@H]2[C@H]1O [8-Bromo-cAMP, sodium salt]",scaled lipid accumulation score,[1],≤ -0.006
Nc1ncnc2c1nc(Br)n2[C@@H]1O[C@@H]2COP(=O)(O)O[C@H]2[C@H]1O [8-Bromo-cAMP],scaled lipid accumulation score,library stock concentration: 12.3 mM,0.137
CC(NC(=O)c1ccccc1/N=C/c1c(O)ccc2ccccc12)c1ccccc1 (stereo not drawn) [Sirtinol],scaled lipid accumulation score,[3],0.008
same,scaled lipid accumulation score,[1],0.024 and ≤ -0.001
CCCCCCCCCCCCCCCCOC[C@H](COP(=O)([O-])OCC[N+](C)(C)C)OC [2-O-methyl PAF C-16],scaled lipid accumulation score,[2],≤ 0
CCCCC[C@H](O)/C=C/[C@H]1CC[C@H](O)[C@@H]1C/C=C\CCCC(=O)O [11-deoxy Prostaglandin F2.alpha.],scaled lipid accumulation score,[2],≤ 0
"CCCCCCC(=O)SC[C@H](COP(=O)([O-])OCC[N+](C)(C)C)SC(=O)CCCCCC [1,2-bis(heptanoylthio) Glycerophosphocholine]",scaled lipid accumulation score,[2],≤ 0
"CNC(=O)[C@H](Cc1c[nH]c2ccccc12)NC(=O)[C@@H](CC(=O)NO)CC(C)C [Ilomastat (GM6001, Galardin)]",scaled lipid accumulation score,[3],≤ -0.009
same,scaled lipid accumulation score,[1],≤ 0
CNC(=O)[C@H](Cc1c[nH]c2ccccc12)NC(=O)[C@@H](CC(=O)NO)CC(C)C,scaled lipid accumulation score,library stock concentration: 12.9 mM,≤ -0.009
NC(=O)N1c2ccccc2CC(O)c2ccccc21 (stereo not drawn) [Licarbazepine],scaled lipid accumulation score,[1],0.008
O=c1c(O)c(-c2ccc(O)c(O)c2)oc2cc(O)c(O)c(O)c12 [Quercetagetin],scaled lipid accumulation score,[3],≤ 0
O=C(O)C(Cc1c[nH]c2ccccc12)N1C(=O)c2ccccc2C1=O (stereo not drawn),scaled lipid accumulation score,[4],≤ 0
same,scaled lipid accumulation score,[5],≤ 0
same,scaled lipid accumulation score,[6],≤ 0
same,scaled lipid accumulation score,[3],≤ 0
same,scaled lipid accumulation score,[1],0.017 and ≤ 0
C#CCOc1ccccc1CCCCCC(=O)NS(C)(=O)=O,scaled lipid accumulation score,[2],0.013
O=C1CCc2cc(OCCCCc3nnnn3C3CCCCC3)ccc2N1 [Cilostazol],scaled lipid accumulation score,,≤ 0
same,scaled lipid accumulation score,[3],≤ 0
same,scaled lipid accumulation score,library stock concentration: 5.4 mM,≤ 0
O=C1CCc2ccc(OCCCCN3CCN(c4cccc(Cl)c4Cl)CC3)cc2N1,scaled lipid accumulation score,[1],0.964 (active)
O=C1CCc2ccc(OCCCCN3CCN(c4cccc(Cl)c4Cl)CC3)cc2N1 [Aripiprazole],scaled lipid accumulation score,[3],≤ 0
same,scaled lipid accumulation score,library stock concentration: 4.5 mM,0.238 and 0.464
same,scaled lipid accumulation score,[1],0.827
Cn1sc(=O)n(Cc2ccccc2)c1=O [GSK-3b Inhibitor I],scaled lipid accumulation score,[3],≤ 0
Cc1ccc(NC2=CC(=O)c3sc(C)nc3C2=O)cc1 [Ryuvidine],scaled lipid accumulation score,[1],0.904 (active)
Cc1ccc(NC2=CC(=O)c3sc(C)nc3C2=O)cc1 [Cdk4 Inhibitor III],scaled lipid accumulation score,[3],0.942 (active)
O=C(O)[C@]1(Cc2cccc(Nc3nccs3)n2)CC[C@@H](Oc2cccc(Cl)c2F)CC1,scaled lipid accumulation score,[3],≤ 0
same,scaled lipid accumulation score,[1],0.039
CCC[C@H](NC(=O)[C@@H]1[C@H]2CCC[C@H]2CN1C(=O)[C@@H](NC(=O)[C@@H](NC(=O)c1cnccn1)C1CCCCC1)C(C)(C)C)C(=O)C(=O)NC1CC1 [Telaprevir (VX-950)],scaled lipid accumulation score,[3],≤ 0
same,scaled lipid accumulation score,[1],≤ 0
CCCCCCCCCCCCCCCCOC[C@H](COP(=O)([O-])OCC[N+](C)(C)C)OC(=O)NC [Methylcarbamyl PAF C-16],scaled lipid accumulation score,[2],≤ 0
O=C(O)CCC/C=C\C[C@H]1[C@@H](/C=C/[C@@H](O)CCc2ccccc2)[C@H](O)C[C@@H]1O [8-iso-17-phenyl trinor Prostaglandin F2.alpha.],scaled lipid accumulation score,[2],≤ 0
O=C1CC2(CCCC2)CC(=O)N1CCCCNCC1COc2ccccc2O1 (stereo not drawn),scaled lipid accumulation score,[1],0.376
CNC(C)C(=O)NC(C(=O)N1CCCC1C(=O)NC(C(=O)NCCCCCCNC(=O)C(NC(=O)C1CCCN1C(=O)C(NC(=O)C(C)NC)C1CCCCC1)C(c1ccccc1)c1ccccc1)C(c1ccccc1)c1ccccc1)C1CCCCC1 (stereo not drawn),scaled lipid accumulation score,[3],0.26
same,scaled lipid accumulation score,[1],0.061
Cl.O=C(NCCCN1CCCCCC1)C(c1ccccc1)C1CCCCC1 (stereo not drawn),scaled lipid accumulation score,[1],0.897 (active)
CCN(CC)CCOC(=O)C(c1ccccc1)C1CCCCC1 (stereo not drawn) [Drofenine hydrochloride],scaled lipid accumulation score,,0.317
same,scaled lipid accumulation score,[1],0.335
CN1CC(O)C(O)C(O)C1CO (stereo not drawn) [N-Methyl-1-deoxynojirimycin],scaled lipid accumulation score,[1],≤ -0.07
